Screening results from PubChem.
sEH act – activators of human soluble epoxide hydrolase; P34913; purified human sEH enzymatic activity, activator screen; activation, % at 2 µM; 0.04% of 91,000 active; AID 717; in the data active = activation above about 37%
CYP2C19 activ – cytochrome P450 2C19 (human) activation; P33261; recombinant CYP2C19, luciferin-H EGE luminescence; active compounds read high; 0 = fully inhibited enzyme, 1 = untreated enzyme; activation factor at 5 µM; 96,000 tested, under 10 active;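 active = activation factor of at least 2 at 5 µM in the primary screen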;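 note: 0 = wells with 2.5 mM tranylcypromine and 1 = vehicle-only wells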
Target sequence (P33261 whole entry, looked up): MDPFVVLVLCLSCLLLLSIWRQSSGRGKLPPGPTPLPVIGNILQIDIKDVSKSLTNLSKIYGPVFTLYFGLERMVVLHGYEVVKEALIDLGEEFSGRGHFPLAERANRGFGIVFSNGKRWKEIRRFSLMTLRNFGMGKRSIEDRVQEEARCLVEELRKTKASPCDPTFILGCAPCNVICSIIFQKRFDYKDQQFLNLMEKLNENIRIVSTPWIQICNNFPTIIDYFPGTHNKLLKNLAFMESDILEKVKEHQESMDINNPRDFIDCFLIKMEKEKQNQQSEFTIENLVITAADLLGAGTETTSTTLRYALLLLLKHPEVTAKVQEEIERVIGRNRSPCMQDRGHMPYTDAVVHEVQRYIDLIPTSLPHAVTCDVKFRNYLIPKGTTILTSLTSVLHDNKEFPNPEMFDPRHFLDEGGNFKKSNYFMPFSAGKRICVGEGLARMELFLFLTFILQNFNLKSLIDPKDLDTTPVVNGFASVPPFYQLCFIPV
CYP2C19 inh – blocks human cytochrome P450 2C19; P33261; CYP2C19 Supersomes, luciferin-H EGE luminescence, 30 min; inhibition, % at 5 µM; 21% of 96,000 active; AID 778;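 active = CYP2C19 inhibition above a set limit at 5 µM in the primary screen, cut at about 50% in these data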;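 note: plate controls were negative control wells for no effect and 2.5 mM tranylcypromine positive control for full effect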
CYP2C9 inh – inhibitors of human CYP2C9 | 20% of 96,000 active | inhibition, % at 5 µM | CYP2C9 Supersomes, luciferin-H conversion, luminescence;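 active = blocking of liver enzyme CYP2C9 beyond about 50% at 5 µM, limit read from the data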
CYP2C9 act – activators of human CYP2C9; P11712; recombinant CYP2C9, luciferin-H conversion, luminescence; active compounds read high; factor 1 = untreated enzyme, 0 = blocked; activation factor at 5 µM; 1.4% of 96,000 active; AID 1024;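 active = activation factor of 2 or more for CYP2C9 at a 5 µM dose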;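 note: 0 = sulfaphenazole-blocked wells and 1 = vehicle-only wells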
sEH inh – soluble epoxide hydrolase (human) inhibition. recombinant human sEH enzymatic activity assay. 0.34% of 91,000 active. inhibition, % at 2 µM; in the data active = inhibition above about 80%
* = called active by the depositor; x = no result given. Shown are actives, neighbours in structure and some others; about 27% of the full set was active somewhere.

SMILES	sEH act	CYP2C19 activ	CYP2C19 inh	CYP2C9 inh	CYP2C9 act	sEH inh
O=C(c1ncc[nH]1)c1ccccc1C(=O)N1CCOCC1	-4	0.9	11	15	0.9	5
CCOC(=O)CN(C(=O)CSc1nnc(-c2cccc(OC)c2)o1)c1ccc(F)cc1	-2	0.1	85*	92*	0.1	0
Cn1c(=O)c2c(nc(SCc3cccnc3)n2Cc2ccc(F)cc2)n(C)c1=O	15	0.7	26	41	0.6	-15
O=C1C(=O)N(CCCn2ccnc2)C(c2cccnc2)/C1=C(/O)c1ccc(Br)cc1 (centres undefined)	-2	x	x	x	x	2
CCCCN1C2=C(C(=O)CC(C)(C)C2)C(c2ccccc2)C2=C1c1ccccc1C2=O (centres undefined)	4	1	-2	8	0.9	-5
CN1CCN(CC#CCn2c3ccccc3c3ccccc32)CC1	1	0.4	59*	-38	1.4	-4
CSCCC1NC(=O)NC1=O (centres undefined)	x	1.1	-10	-15	1.2	x
N#Cc1cc2c(=O)n3ccccc3nc2n(CCCN2CCOCC2)c1=O	x	0.3	69*	41	0.6	x
CCCOc1ccc(N2C(=O)CC(N(CCc3ccc(OC)cc3)C(=O)c3cccc(F)c3)C2=O)cc1 (centres undefined)	10	0.4	62*	58*	0.4	-6
O=C1OCCC1Sc1nc2cc(Cl)ccc2n1Cc1ccccc1 (centres undefined)	5	0.4	59*	48	0.5	-4
CCOc1ccc(C(=O)CN2CCN(S(=O)(=O)c3ccc(Br)cc3)CC2)cc1	-2	0.6	36	8	0.9	2
COc1ccccc1NC(=O)C1(C)Cc2ccccc2C(=O)O1 (centres undefined)	x	0.6	40	-134	2.3*	x
C=CCOC(=O)Nc1ccc(Cl)cc1NC(=O)OCC=C	-2	0.1	93*	65*	0.4	5
CCn1c(C(C)NC(=O)Cc2ccccc2)nc2ccccc21 (centres undefined)	4	0.7	35	-9	1.1	-3
O=C(Nc1ccon1)c1cccc(S(=O)(=O)N2CCCC2)c1	-5	0.7	34	16	0.8	3
CC(C)(C)c1ccc(C(=O)N2CCC(C(=O)NCc3ccco3)CC2)cc1	-9	x	x	x	x	10
Cc1ccc(S(=O)(=O)NCC(c2cccnc2)N(C)C)cc1 (centres undefined)	-4	0.4	61*	7	0.9	7
CCN(CC)CC(C)CNC(=O)CC(C(=O)N1CCc2ccccc21)n1ccnc1 (centres undefined)	2	x	x	x	x	-3
Cc1nc(NC(=O)c2ccccc2)sc1-c1csc(NCc2ccco2)n1	-65	0.1	89*	30	0.7	65
C/C(N)=C(/C#N)C(=O)COC(=O)CCS(=O)(=O)c1ccccc1	-10	0.7	27	5	0.9	13
C=CCn1c(=O)c2ccccc2n2c(SCC(=O)/C(C#N)=C(\C)N)nnc12	-16	1.1	-12	15	0.8	16
Cc1cc(C(F)F)n2ncc(C(=O)NCc3ccccc3C(F)(F)F)c2n1	5	1.1	-15	-11	1.1	-4
Cc1ccc(NC(=O)C2CCN(S(=O)(=O)c3c(C)[nH]c(=O)[nH]c3=O)CC2)cc1	2	1	-2	5	1	-5
Cc1oc(-c2ccccc2F)nc1CN1CCC(C(=O)NC2CC2)CC1	-5	1.1	-7	-15	1.1	5
O=C(CSc1nnc(-c2ccccn2)n1Cc1ccco1)Nc1ccc2c(c1)OCO2	-4	1	-1	37	0.6	4
SMILES	sEH act	CYP2C19 activ	CYP2C19 inh	CYP2C9 inh	CYP2C9 act	sEH inh
CC(C)CN(CC(C)C)c1nc(N)c(C#N)c(CC#N)c1C#N	-10	0.3	69*	86*	0.1	12
CCOC(=O)N1CCC(NC(=O)c2cc3c(-c4ccc(OC)c(OC)c4)nn(C)c3s2)CC1	x	0.6	36	42	0.6	x
Cn1c(CCNC(=O)c2ccco2)nc2cc(NS(=O)(=O)c3ccccc3)ccc21	2	0.7	31	56*	0.4	0
COc1cc(OC)cc(OCC(O)Cn2ccnc2C)c1 (centres undefined)	-1	0.6	44	38	0.6	0
CCOc1ccc(NC(=O)c2cccc3c2C(=O)N(CCOC)C3)cc1	3	0.8	20	72*	0.3	-4
O=C(Oc1ccc2[nH]cc(CCN3C(=O)c4ccccc4C3=O)c2c1)c1ccco1	-11	0.8	24	76*	0.2	12
Cc1nc2cc(-c3ccccc3)nn2c(C)c1CCC(=O)N1CCN(c2ccccc2)CC1	5	0.6	36	13	0.9	-6
CSc1nc2cc(Cl)ccc2s1	-11	1	0	7	0.9	8
COc1c(S(=O)(=O)NCCN2CCOCC2)ccc(Cl)c1Cl	0	0.2	80*	-83	1.8	0
Cc1ccc(N2C(=O)CC3(CC4C=CC3C4)C2=O)cc1 (centres undefined)	x	0.6	37	81*	0.2	x
CCOC(=O)/C(C(N)=NCc1ccco1)=C(/O)c1ccccc1	-7	0.5	55*	40	0.6	10
O=c1[nH]c2cc3c(cc2cc1CN(Cc1cccnc1)Cc1nnnn1Cc1ccco1)OCCO3	2	0.6	40	39	0.6	-1
COc1ccc(OC)c(NC(=S)NCc2ccco2)c1	-1	x	x	x	x	-2
O=C(CN1C(=O)COc2ccccc21)N(Cc1cccnc1)Cc1cccc(F)c1	-19	0.1	87*	91*	0.1	18
CN1C(=O)C2ON(c3ccccc3)C(c3cccs3)C2C1=O (centres undefined)	8	0.4	59*	33	0.7	-8
CCC(C)(C)NC(=O)CN(C(=O)CCC(=O)Nc1cc(C)ccn1)c1ccc2c(c1)OCO2	3	0.4	58*	50*	0.5	-6
COc1cccc2cc(C(=O)N(C)C3CCN(C)CC3)c(=O)oc12	4	1	5	-23	1.2	-2
Cc1ccc(C)c(SCc2noc(C(=O)NC(C)C)c2C(=O)O)c1	-5	0.9	8	72*	0.3	10
COc1ccc(Cc2nnc(NC(=O)CSc3ccc(C)cc3)s2)cc1OC	-22	1	-3	-3	1	25
Cc1ccc(C(NC(=O)NCCCN2CCOCC2)=C(Cl)Cl)cc1F	-16	0.9	13	19	0.8	19
CCC1(C)OC(=O)N2CCc3c(C)[nH]c4c(C)ccc(c34)C21C (centres undefined)	-14	0.3	69*	70*	0.3	14
